For seven molecules, growth results are on record in PubChem BioAssay (NCI).

Common to all, as to test: NCI-60 one-dose screen, 48 h (100 = growth as untreated, 0 = no growth, -100 = all killed)
Holding throughout (settings): 10 µM unless noted

Assay [1] has as its system DU-145 prostate.
Assay [2] has as its system K-562 leukemia.
Assay [3] concerns MALME-3M melanoma.
Assay [4] concerns MDA-MB-231 breast.
Assay [5] concerns RXF 393 renal.
Assay [6] relates to SF-268 CNS.
The subject of assay [7] is SF-295 CNS.
The test system of assay [8] is SF-539 CNS.
The subject of assay [9] is UACC-257 melanoma.
For assay [10], the system named is M14 melanoma.
Assay [11] relates to HCT-15 colon.
Assay [12] relates to HT29 colon.
In assay [13] the test system is SNB-75 CNS.
Assay [14] relates to SNB-19 CNS.
The subject of assay [15] is U251 CNS.
The subject of assay [16] is SK-MEL-5 melanoma.
Assay [17] has as its system UACC-62 melanoma.
Assay [18] relates to LOX IMVI melanoma.
The test system of assay [19] is SK-MEL-28 melanoma.
Assay [20] relates to PC-3 prostate.

Compounds without any hit were thinned out: in the full panel of roughly 83,000, 20% have a hit.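 Plates (96-well) were seeded with cells, treated with compound at one concentration, and incubated for 48 hours before percent growth was determined.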 Values without a mark were called inactive. Active and inactive are the calls of the source. Rule for the calls: active = growth percent below 10; inactive = the rest.

In the case of `COc1ccc2c(c1)c(/C(O)=C1\COC(=O)C1=O)cn2Cc1ccc(F)cc1`, the growth was 139% in assay [1]; 86.6% in [2]; 106% in assay [3]; 94.1% in [4]; 104% in assay [5]; 103% in assay [6]. Further, the growth was 93.3% in assay [7]; 102% in [8]; 95.8% in [9]; 116% in assay [10]; 87.8% in assay [11]; 115% in assay [12]. In addition, the growth in assay [13] was 104%; in [14] it was 100%; in assay [15] it was 101%; in [16], 97.9%; in assay [17], 88.9%; in [18], 100%. Also, the growth in [19] was 105%.
On to `COc1cc(OC)c2sc(-c3ccc(-n4cncc4-c4cc(OC)c(OC)c(OC)c4)cc3)nc2c1`, for which the growth in assay [1] was 78.3%; in [2], 45.7%; in assay [3], 61.7%; in assay [4], 54.4%; in [5], 4.25% (active); in [6] it was 61%. The growth was 60.6% in assay [7]; 62.1% in assay [8]; 59.8% in assay [9]; 69% in assay [10]; 41.3% in assay [11]; 44.5% in assay [12]. Besides, the growth in [13] was 82.9%; in assay [14], 49.7%; in assay [15] it was 43.1%; in assay [20] it was 34.4%; in assay [16] it was 20.9%; in assay [17], 43.8%. For the same molecule, the figures for the growth in [18] and in [19] were 57.7% and 73%, respectively.
As to `COc1ccc(C(=O)Cn2c(C(=O)c3ccc(Cl)cc3)nc3ccccc32)cc1`, the growth was 98.3% in [1]; 45.7% in assay [2]; 70.7% in [3]; 65.5% in assay [4]; 14.2% in [5]; 66.7% in assay [6]. Further, the growth in assay [7] is 51.8%; in assay [8], 91%; in [9] it was 70.8%; in assay [10], 14.8%; in assay [11] it was 33.6%; in [12], 51.2%. The growth in assay [13] is 53.8%; in assay [14] it was 74%; in assay [15], 65.3%; in assay [20], 68.9%; in assay [16], 41.9%; in assay [17], 54.1%. The values for the growth in assay [18] and in assay [19] were 74.8% and 71.2%, respectively.
`COC(=O)CC[C@@H]1O[C@@H](c2ccc(F)cc2)[C@@H](O)[C@H]1O`: the growth was 112% in assay [1]; 109% in assay [2]; 101% in assay [3]; 117% in [4]; 112% in [5]; 103% in assay [6]. Also, the growth was 104% in assay [7]; 102% in assay [8]; 107% in assay [9]; 92.9% in [10]; 105% in assay [11]; 108% in [12]. Also, the growth in assay [13] was 90.1%; in assay [14] it was 108%; in [15] it was 109%; in assay [16], 95.7%; in [17] it was 106%; in [18], 99.8%. The growth in assay [19] is 102%.
Consider `CCOC(=O)C1=C(C)/C(=C\c2[nH]c(C)c(C(=O)OCC)c2C)N=C1C`, for which the growth in assay [1] is 96.2%; in assay [2] it was 106%; in assay [3], 94.6%; in assay [4] it was 82.8%; in assay [5], 101%; in [6] it was 79.1%. Moreover, the growth in [7] was 96.9%; in assay [8] it was 101%; in [9], 88.9%; in assay [10], 95.9%; in [11], 91.4%; in [12] it was 76.7%. The growth was 89.1% in [13]; 89.7% in assay [14]; 74.1% in [15]; 84.6% in assay [20]; 97.4% in assay [16]; 90.9% in assay [17]. The growth was 1.05% (active) in [18] and 88.3% in assay [19].
Turning to `Cc1nn(-c2cc(NC3CCC(O)CC3)c3c(=O)[nH]c(CCC(F)(F)F)cc3c2)c2c1C(=O)CC(C)(C)C2` (stereo unspecified), the growth in assay [1] is 27%; in assay [2] it was 18.5%; in [3], 60%; in assay [4] it was 42%; in assay [5] it was 39.1%; in assay [6], 72%. In addition, the growth in [7] is 48.5%; in assay [8], 58%; in assay [9], 62.7%; in assay [10] it was 32.3%; in [11], 31.1%; in assay [12], 13.9%. In addition, the growth in assay [13] is 56.8%; in [14] it was 63.1%; in assay [15], 56.5%; in assay [16] it was 51.7%; in [17], 45%; in assay [18], 30.2%. For the same molecule, the growth in assay [19] was 53.8%.
Take `CNC(=O)c1cc(Oc2cccc3nc(NC(=O)Nc4cc(C(F)(F)F)ccc4Cl)ccc23)ccn1`: the growth in assay [1] is 78.6%; in assay [2] it was 80.9%; in [3] it was 69.2%; in assay [4], 49.1%; in assay [5] it was 73.7%; in assay [6], 74.9%. The growth in assay [7] is 106%; in assay [8] it was 32.6%; in assay [9], 98.3%; in assay [10], 95.1%; in assay [11], 90%; in [12], 89.8%. Moreover, the growth was 68.9% in assay [13]; 102% in assay [14]; 70.4% in [15]; 80.2% in assay [16]; 96.3% in assay [17]; 63.9% in [18]. Also, the growth in assay [19] is 92.4%.
